Among the data in PubChem BioAssay AID602393 (Broad Institute, 2012) are reporter increase values, retold here.

The structures appear in SMILES notation. Screen size: about 350,000 compounds; about 7,000 (2%) were called active. The sample holds actives, similar compounds and a random draw of the others, so the mix is not that of the screen. Values without a mark were called inactive. Cut-off read from the data, not from the text of the source: active = activation above about 40%; inconclusive = no clear call, values can overlap the other calls; inactive = below that.

This test in a line: raisers of Bmi1 knock-in reporter signal – mouse ES cells, Bmi1 luciferase knock-in, single point, esBAF inhibitor project, primary screen (AID 602393).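 Note: 0% = median of the plate's neutral control wells and 100% = double that signal; a rise in the Bmi1 reporter signal indicates esBAF inhibition.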 The note with it: 24 h, at 12.5 µM, stronger effect = higher value, 100% = twice the neutral-well signal.
For the molecule `Cc1ccc(S(=O)(=O)/N=C(\N)c2ccc(F)cc2)cc1`, the reporter increase is 13.3%. To `COc1ccc(C#Cc2cnc3c(c2)C(=O)N([C@H](C)CO)C[C@@H](C)[C@H](CN(C)C(=O)Nc2cccc(OC)c2)O3)cc1` belongs 4.12%. To `O=C(C[C@@H]1CC[C@@H](NC(=O)C2CC2)[C@H](CO)O1)NCc1ccncc1` belongs -3.27%; to `CO[C@H]1CN(C)C(=O)c2cc(NS(=O)(=O)CC(F)(F)F)ccc2OC[C@@H](C)N(C(=O)c2ccc3c(c2)OCO3)C[C@@H]1C`, 2.12%. To `COC(=O)c1cnc(Nc2cc(C)ccc2OC)c2ccccc12` belongs -2.74%. For the molecule `O=C(NCCC1CCCCN1S(=O)(=O)c1ccccc1)C(=O)NCC1CCCO1` (stereo not drawn), the reporter increase was -3.85%. To `O=C(Nc1ccon1)c1nc[nH]c1C(=O)NCc1ccccc1` belongs -6.72%; to `CCc1cccc(NC(=O)COC(=O)c2cc(=O)c3ccccc3o2)c1`, 8.66%; to `CN1c2ccc(C#Cc3cccnc3)cc2[C@@H]2[C@@H](CCN2S(=O)(=O)c2ccccc2)[C@H]1CO`, 11.3%. To `CC(=O)Nc1cccc(-c2cnc3ccccc3n2)c1` belongs 72.3% (active). For the molecule `CC(C)NC(=O)N(C)C[C@H]1OCCCC[C@H](C)Oc2ccc(NC(=O)Nc3ccc4c(c3)OCO4)cc2C(=O)N([C@H](C)CO)C[C@@H]1C`, the reporter increase is 4.2%. For the molecule `COc1cccc(-c2cnc3c(c2)C(=O)N([C@H](C)CO)C[C@@H](C)[C@H](CN(C)Cc2ccc(F)cc2)O3)c1`, the reporter increase is 1.81%. To `COc1ccc(-c2cnc3c(c2)C(=O)N([C@@H](C)CO)C[C@@H](C)[C@H](CN(C)C)O3)cc1` belongs -2.94%.

For `CN(C)CC(=O)Nc1ccc2c(c1)[C@@H]1C[C@H](CC(=O)NCc3ccc(-c4ccccc4)cc3)O[C@@H](CO)[C@@H]1O2`, the reporter increase is 16%. To `COc1cccc(NC(=O)N(C)C[C@H]2OCc3ccccc3-c3ccccc3C(=O)N([C@H](C)CO)C[C@@H]2C)c1` belongs 4.73%; to `COc1ccc([C@H]2CC(=O)C=C(/C=C/c3ccccc3)C2)cc1`, 70.2% (active). To `C[C@@H]1CN([C@@H](C)CO)C(=O)c2cc(-c3ccc(C#N)cc3)cnc2O[C@H]1CN(C)C(=O)CN(C)C` belongs 0.919%. To `NS(=O)(=O)c1ccc(NS(=O)(=O)/C=C/c2ccccc2)cc1` belongs -2.76%; to `C[C@H](CO)N1C[C@H](C)[C@@H](CN(C)C)OCCCC[C@H](C)Oc2ccc(NC(=O)C3CCCCC3)cc2C1=O`, -0.46%.

Turning to `O=C(NCc1cn2ccsc2n1)Nc1cccc(Cl)c1`, the reporter increase was 28.5%. To `C[C@H](CO)N1C[C@H](C)[C@@H](CN(C)CC2CC2)OCCCC[C@H](C)Oc2ccc(NC(=O)Nc3ccccc3)cc2C1=O` belongs 2.38%; to `O=C(COC(=O)c1cc(=O)[nH]c2ccccc12)NCc1cccc(Cl)c1`, -2.45%; to `CCC1([N+](=O)[O-])COC(c2ccc(C(C)C)cc2)OC1` (stereo not drawn), 98.9% (active). To `Cc1ccn2c(=O)nc(SCC(=O)NCc3ccc(F)cc3)nc2c1` belongs -3.54%; to `CC(=O)Nc1cccc(OCC(=O)/C=C2\N(C)c3ccccc3C2(C)C)c1`, -12.2%. To `Cc1ccc(C(=O)Nc2ccc3c(c2)OCCO3)cc1S(=O)(=O)N1CCOCC1` belongs 70.5% (active).

Consider `Cc1c(CCC(=O)O)c(=O)oc2cc(OCc3ccc(Br)cc3)ccc12`, for which the reporter increase is 14.3%.

`COCC#Cc1cnc2c(c1)C(=O)N([C@H](C)CO)C[C@@H](C)[C@@H](CN(C)C(=O)Nc1cccc(F)c1)O2`: the reporter increase is -0.578%. To `CC(=O)Nc1ccc(NC(=O)CN2CCCC(C)C2)c(Cl)c1` (stereo not drawn) belongs 49.7% (active); to `O=S(=O)(c1ccc(SCc2ccccc2)nc1)N1CCCCCC1`, 8.09%; to `O=C(NCc1ccco1)c1sc2cccc(F)c2c1Cl`, 44% (active). To `Cc1noc(C)c1NC(=O)Nc1ccc2c(c1)C(=O)N([C@H](C)CO)C[C@H](C)[C@H](CN(C)Cc1ccc(C(=O)O)cc1)OCCCC[C@H](C)O2` belongs -3.6%; to `COc1cccc(C(=O)Nc2ccc3c(c2)C(=O)N(C)[C@@H]2CC[C@H](CC(=O)NCCCN4CCOCC4)O[C@H]2CO3)c1`, 6.81%; to `Cc1cccc(N2C(=O)SC(N(CC(=O)O)c3cccc(C)c3)C2=O)c1` (stereo not drawn), 51.9% (active). As to `O=C(NCCc1cccc(F)c1)C1CCCN(c2nc3ccccc3s2)C1` (stereo not drawn), the reporter increase is 3.83%. To `CSc1ccccc1NC(=O)c1cc(C2CC2)on1` belongs 53.9% (active); to `COc1cccc(N(CC(=O)Nc2cccc(F)c2)S(C)(=O)=O)c1`, -2.9%. Turning to `C/C=C/c1ccc([C@H]2[C@@H](CO)N(C(=O)Cc3ccncc3)[C@@H]2CNC(C)=O)cc1`, the reporter increase was -0.088%. To `COc1ccccc1-c1cnc2c(c1)C(=O)N([C@H](C)CO)C[C@H](C)[C@@H](CN(C)C(=O)CC1CC1)O2` belongs -6.49%; to `CC(c1ccccn1)N(C)C(=O)c1ccc2nc(Cc3cccc(Cl)c3)oc2c1` (stereo not drawn), 73.4% (active). To `CCCNC(=O)N(C)C[C@H]1Oc2ncc(-c3ccc(F)cc3)cc2C(=O)N([C@H](C)CO)C[C@H]1C` belongs 1.97%; to `COC(=O)c1c(-c2ccc(C)cc2)csc1N`, 0.96%; to `CO[C@@H]1CN(C)C(=O)c2cc(NC(=O)C3CCC3)ccc2OC[C@H](C)N(C(=O)CN(C)C)C[C@@H]1C`, -3.99%. To `Cc1ccc(S(=O)(=O)N[C@@H]2CC[C@H](CCn3cc(C4(O)CCCC4)nn3)O[C@H]2CO)cc1` belongs 1.86%; to `C[C@@H]1CN([C@@H](C)CO)C(=O)Cc2cc(NC(=O)Nc3ccc4c(c3)OCO4)ccc2O[C@H]1CN(C)S(=O)(=O)c1ccc(F)cc1`, -0.705%. Turning to `C[C@H]1CN([C@@H](C)CO)S(=O)(=O)c2ccc(C3=CCCC3)cc2O[C@@H]1CN(C)Cc1ccccc1`, the reporter increase is 1.2%.

`O=C(CCNC(=O)c1ccccc1Cl)NCc1ccco1`: the reporter increase was -4.58%. For the molecule `O=C(C[C@@H]1CC[C@H]2[C@@H](COC[C@@H](O)CN2S(=O)(=O)c2cccc(F)c2)O1)NCCCN1CCOCC1`, the reporter increase was 2.86%. To `CN(C)C(=O)c1cccc(-c2ccc3c(c2)[C@H]2[C@H](CCN2C(=O)c2cccnc2)[C@H](CO)N3)c1` belongs -0.408%; to `O=C(O)c1cc([N+](=O)[O-])c(Nc2cccc3ccccc23)c([N+](=O)[O-])c1`, 15.6%. Consider `COc1ccc(CNC(=O)c2ccc(Br)s2)cc1OC`, for which the reporter increase was -1.1%. To `CCC(=O)NC(=Nc1nc2ccccc2s1)NC(=O)CC` belongs 65.4% (active). To `CCOc1cccc(C(=O)Nc2cnn(Cc3ccccc3)c2)c1` belongs 13%; to `Cc1cc(Cl)nc(NC(=O)Nc2cccc(Cl)c2)n1`, 74.9% (active); to `Cc1ccccc1CC1(CO)CCCN(C(=O)c2cc(-c3ccccc3)no2)C1` (stereo not drawn), -3.48%.

As to `CC1CCN(C(NC(=O)c2ccco2)C(=O)c2ccccc2)CC1` (stereo not drawn), the reporter increase was -0.711%. To `CC(=O)N[C@@H]1C=C[C@H](CC(=O)NCC2CCCCC2)O[C@H]1CO` belongs 4.99%; to `O=C(c1cc(COc2cccc(C(F)(F)F)c2)on1)N1CCSCC1`, -2.92%.

With `CN(C)C(=O)c1cccc(-c2ccc3c(c2)[C@H]2[C@H](CCN2C(=O)Cc2ccccc2)[C@H](CO)N3)c1`, the reporter increase is 11%. For `O=C(C[C@@H]1CC[C@H]2[C@@H](COC[C@H](O)CN2C(=O)Nc2ccccc2)O1)NCc1ccccc1F`, the reporter increase is 4.71%. To `O=C(c1cccs1)N1CCCC(c2nc(-c3ccc(F)cc3)no2)C1` (stereo not drawn) belongs 51.6% (active). To `C[C@@H]1CN([C@H](C)CO)C(=O)CCCn2cc(nn2)CO[C@@H]1CN(C)Cc1ccc2cccnc2c1` belongs -4.13%; to `CC(=O)Nc1ccc(S(=O)(=O)Nc2ccc(N3CCOCC3)c(F)c2)cc1`, 0.869%. Turning to `COc1ccccc1OCCCC(=O)Nc1ccc2c(c1)OCCO2`, the reporter increase is 4.46%. Consider `Cc1ccccc1C(=O)Nc1ccccc1NC(=O)c1ccccc1C`, for which the reporter increase was -2.73%. To `C[C@H](CO)N1C[C@H](C)[C@@H](CN(C)Cc2ccc(Oc3ccccc3)cc2)OCc2cn(nn2)CCCC1=O` belongs 0.422%. To `COc1ccc(-c2nnc(SCc3cccnc3)o2)cc1` belongs 52.4% (active); to `O=C(NC1CCCCC1)[C@@H]1[C@@H](CO)[C@@H]2Cn3c(cccc3=O)[C@@H]2N1C(=O)CC1CC1`, 0.341%; to `C[C@@H]1CCCCO[C@H](CN(C)S(C)(=O)=O)[C@@H](C)CN([C@@H](C)CO)C(=O)c2cc(NC(=O)CCC(F)(F)F)ccc2O1`, -0.325%. To `CC(=O)c1ccc2c(ccc3ccccc32)c1` belongs 43.2% (active); to `COc1ccc(S(=O)(=O)Nc2ccc3c(c2)CC(=O)N([C@@H](C)CO)C[C@@H](C)[C@H](CN(C)S(=O)(=O)c2ccccc2)O3)cc1`, 4.43%.

Take `COC(=O)c1ccc(CNC(=O)c2ccc3oc(C(C)C)nc3c2)cc1`: the reporter increase is 49% (active). To `Nc1nnnn1/N=C/c1cccs1` belongs 2.23%; to `COCC1CCN(C(=O)c2ccc3oc(Cc4ccccc4)nc3c2)C1` (stereo not drawn), 22.8%. Turning to `Cc1cccc(N=Nc2c(O)[nH]c3ccc(F)cc23)c1`, the reporter increase was 72.6% (active). To `COCC#Cc1cnc2c(c1)C(=O)N([C@H](C)CO)C[C@H](C)[C@H](CN(C)C(=O)Nc1cc(F)ccc1F)O2` belongs -0.321%; to `O=C(Nc1ccccc1)N1CCN(C2c3ccccc3-c3ccccc32)CC1`, 4.83%; to `CCn1ccnc1CN(C)C(=O)c1ccc2nc(Cc3ccc(OC)cc3)oc2c1`, -2.21%.
